“And” between values parts separate entries of the source, which are not always exact repeats. Identical values can stand only once. Inconclusive results are not listed. Some structures have more than one record in an assay (separate samples or runs), and their calls can disagree. The source made the active and inactive calls. Rule for the calls: active = hit-call score of the fitted dose curve at least 0.9, where 1 is the maximum; inconclusive = response in the unintended direction; inactive = score below 0.9.

The experiment is described as follows: TOX21_p53_BLA_p2_viability: Viability Assessment in the Tox21 HCT-116 p53 Agonism Beta-lactamase Assay, Phase 2 (AID 2283591).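 Note: compound exposure lasted 16 h at 37 °C; actives lower the ATP signal meaning cytotoxicity.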 The source says: TOX21_p53_BLA_p2 is a cell-based, single-readout assay that uses HCT116, a human intestinal cell line, […] in a 1536-well plate.TOX21_p53_BLA_p2_viability is an assay readout measuring cellular ATP content and detected with CellTiter-Glo Luciferase-coupled ATP quantitation.TOX21_p53_BLA_p2_viability used a type of viability reporter where loss-of-signal activity can be used to understand changes in the cell viability. Furthermore, this assay endpoint can be referred to as a secondary readout, because this assay has produced multiple assay endpoints where this one serves a viability function. To generalize the intended target to other relatable targets, this assay endpoint is annotated to the cell cycle intended target family, where the subfamily is cytotoxicity.
Thawing Method: Place 14 mL of pre-warmed thaw medium into a 15 mL of conical tub. Remove the vial of cells to be thawed from liquid nitrogen and thaw rapidly by placing at 37C in a water bath with gentle agitation for 1-2 minutes. Decontaminate the vial by wiping with 70% ethanol before opening in a biological safety cabinet. Transfer the vial contents drop-wise into 14 mL of thaw medium in a sterile 15-mL conical tub. Centrifuge cells at 900 rpm for 4 minutes and resuspend in thaw medium. Transfer contents to the T75 tissue culture flask containing Thaw Medium and place flask in a humidified 37C/5% CO2 incubator. Switch to growth medium at first passage.Propagation Method: Aspirate medium, rinse once in DPBS, add 0.25% Trypsin/EDTA and swirl to coat the cell evenly. Add an equal volume of Growth Medium to inactivate Trypsin after 2-3 minutes incubation at 37C. Centrifuge cells at 900 rpm for 4 minutes and resuspend in growth medium. Cell should be passage or fed at least twice a week.Assay Protocol: Harvest cells from culture in growth medium and resuspend in assay medium. 2.2 Dispense 4000 cells/5 uL/well into 1536-well black/clear bottom plates using a Multidrop dispenser. After the cells were incubated at 37C for 5 hours, 23 nL of compounds dissolved in DMSO were transferred to the assay plate by a PinTool resulting in a 217-fold dilution. Incubate the plates for 16 hours at 37C, 5% CO2. Add 1 uL of 6X LiveBLAzer FRET B/G (CCF4-AM) Substrate Mixture to each well using a BioRAPTR dispenser and incubate the plates at room temperature for 2 hours. Measure fluorescence intensity at 460 and 530 nm emission and 405 nm excitation by an Envision detector. Data is expressed as the ratio of 460nm/530nm emissions. Add 4 uL of Cell-titer Glo to each well using BioRAPTR and incubate the plates at room temperature for […]. For cell viability readout that measures cytotoxicity, 4 ul/well of CellTiter-Glo reagent was added into the assay plates using a Flying Reagent Dispenser. After 30 min incubation at room temperature, the luminescence intensity in the plates was measured using a ViewLux plate reader.
Take `O=c1cc[nH]c(=S)[nH]1`: the molecule was called inactive.
On the same count and under the same terms, next, `CC(=O)Nc1ccc2c(c1)Cc1cc(NC(C)=O)ccc1-2`: “inactive”.
The same measure, in the same setting: in the case of `NC(CO)(CO)CO` it was “inactive”; in that of `O=C(Cl)c1cc(C(=O)Cl)cc(C(=O)Cl)c1`, “inactive”; in that of `SCCc1cnccn1`, “inactive”.
Still for that read-out and setting: in the case of `O=C(c1ccccc1)c1ccc(O)c(O)c1O` it was “inactive”.
`CN(C)c1ccc(C(=N)c2ccc(N(C)C)cc2)cc1`: the outcome was inactive.
Broadly, the AC50 is the concentration at which the activity in the assay is half-maximal. Turning to `CCCCCCCCCCCCCCCC[N+](C)(C)CC`, the AC50 was 37.2 µM (active).
Take `CC1=NC(C)OC1C` (stereo not given): the outcome was inactive.
The same measure, in the same setting: next, `CCCCCc1ccc(Cl)cc1`: “inactive”; `O=C1CCCCCN1SSN1CCCCCC1=O`: “inactive”.
Same read-out and setting: in the case of `O=S(=O)(O)c1ccccc1C=Cc1ccc(-c2ccc(C=Cc3ccccc3S(=O)(=O)O)cc2)cc1` it was “inactive”.
Consider `CCOC(=O)N1CCC(=C2c3ccc(Cl)cc3CCc3cccnc32)CC1`, for which the AC50 is 69.7 µM (active) and 36.8 µM (active).
Take `COC(=O)c1c(C)cc(O)c(C)c1O`: the outcome was inactive.
On the same count and under the same terms, next, `CC1=CC[C@H]2C[C@@H]1C2(C)C`: “inactive”; `CC/C=C\CCOC(=O)CCCCC`: “inactive”.
Regarding `CC(C)C1=CC2=CC[C@@H]3[C@](C)(CCC[C@@]3(C)C(=O)O)[C@H]2CC1`, the AC50 is 58.9 µM (active).
As to `CC1=CC[C@H](C(C)C)C=C1`, the call was inactive.
In the case of `COCCOCCOCCOCCOC`, the result was inactive.
Still for that read-out and setting: in the case of `CCO[Si](C)(OCC)OCC` it was “inactive”; in that of `Nc1ncn([C@@H]2O[C@H](CO)[C@@H](O)[C@H]2O)c(=O)n1`, “inactive”; in that of `O=C1CCCN1CCO`, “inactive”.
For `N=c1ccn2c(n1)O[C@H]1[C@H](O)[C@@H](CO)O[C@H]12`, the outcome was inactive.
Same read-out and setting: next, `CN1C(=O)N(C)C(O)C1O` (stereo not given): “inactive”.
On to `CC1=Nc2ccc3ccccc3c2C1(C)C`, for which the molecule was classed as inactive.
As for `[Cl][Bi]([Cl])([c]1ccccc1)([c]1ccccc1)[c]1ccccc1`, the AC50 was 13.9 µM (active).
The same measure, in the same setting: next, `CN(C)c1ccc(N=Nc2ccccc2C(=O)O)cc1`: 75.8 µM (active).
On to `Nc1ccc(Cl)cc1Cl`, for which the result was inactive.
The same measure, in the same setting: in the case of `C=C(C)[C@H]1CC=C(C)CC1` it was “inactive”; in that of `CCCCCCCCC(=O)OCC`, “inactive”.
Regarding `COc1cc(NC(=O)CC(C)=O)c(OC)cc1Cl`, the AC50 was 18.8 µM (active) and the call was inactive.
For `CC(C)CC(O)Cc1ccccc1` (stereo not given), the outcome was inactive.
On the same count and under the same terms, next, `N[C@H]1C(O)O[C@H](CO)[C@H](O)[C@@H]1O` (stereo not given in full): “inactive”.
Still for that read-out and setting: in the case of `C=CCOc1c(Br)cc(Br)cc1Br` it was “inactive”; in that of `CCOCC(=O)O`, “inactive”.
Consider `O=C(Oc1ccccc1)c1ccc2ccccc2c1O`, for which the molecule was classed as inactive.
On the same count and under the same terms, next, `O=c1[nH]nc(-c2ccc([N+](=O)[O-])o2)o1`: “inactive”; `Cc1cccc(N)n1`: “inactive”; `O=C(C=Cc1ccccc1)OCc1ccccc1`: “inactive”.

Values taken from PubChem BioAssay (EPA / NIEHS).
